Screening data as filed in PubChem.
Only a selection was taken, and hits are over-represented in it overall.
VDR inhibitor: inhibitors of human vitamin D receptor. VDR-SRC2-3 peptide fluorescence polarization, 2 h. AID 504847. Potency, µM, actives largely listed as inhibitors. hit rate 0.93% among 400,000
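After 23 nl compound addition and a short centrifugation, plates sat for 2 hours at ambient temperature; polarization of fluorescence then indicated loss of VDR binding to peptide SRC2-3.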
12-LOX inh: ALOX12 (human) lipoxygenase inhibition; purified 12hLO, xylenol orange hydroperoxide absorbance; Potency, µM (doses to about 108 µM), hits mostly inhibitors; hit rate 1.1% among 580,000
Target sequence (P18054 whole entry, looked up): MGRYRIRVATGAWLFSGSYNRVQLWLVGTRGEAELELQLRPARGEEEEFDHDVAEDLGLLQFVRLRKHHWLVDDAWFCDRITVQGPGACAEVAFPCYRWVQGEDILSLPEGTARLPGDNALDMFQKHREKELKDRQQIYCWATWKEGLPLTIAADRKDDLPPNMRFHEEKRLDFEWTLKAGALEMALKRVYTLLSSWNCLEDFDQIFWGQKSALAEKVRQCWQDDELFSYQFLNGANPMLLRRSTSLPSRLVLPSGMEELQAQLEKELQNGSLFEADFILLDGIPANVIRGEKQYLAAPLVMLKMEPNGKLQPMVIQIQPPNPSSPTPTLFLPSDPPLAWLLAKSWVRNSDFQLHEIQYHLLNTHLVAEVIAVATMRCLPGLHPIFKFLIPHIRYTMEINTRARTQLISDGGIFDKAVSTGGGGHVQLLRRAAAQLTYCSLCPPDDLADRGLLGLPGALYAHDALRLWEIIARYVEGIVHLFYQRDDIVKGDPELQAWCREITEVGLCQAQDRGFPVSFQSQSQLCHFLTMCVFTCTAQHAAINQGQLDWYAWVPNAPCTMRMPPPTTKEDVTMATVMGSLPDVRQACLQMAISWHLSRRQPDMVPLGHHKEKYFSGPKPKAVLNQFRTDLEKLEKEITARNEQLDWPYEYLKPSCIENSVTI
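Purified human 12hLO (150 nM final) in 25 mM Hepes, 0.01% Triton X-100, pH 7.0 was preincubated 15 min at room temperature with compound. Then 40 uM arachidonic acid was added, 30 min. Hydroperoxide was read by Fe-XO absorbance ratio 573/405 nm.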
Sfp PPTase inh: blocks B. subtilis Sfp PPTase activity. Biochemical Sfp PPTase activity, qHTS. Q9F4F7. Potency, µM, hits mostly inhibitors. hit rate 3.5% among 310,000;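 further: the enzyme is Sfp with the accession as filed and its product quenches rhodamine fluorescence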
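Step 1, compound plus 15 nM Sfp-PPTase, 15 min, room temperature. Step 2, add rhodamine-CoA (5 uM) and BHQ-2-YbbR (12.5 uM). Step 3, read 525/598 nm fluorescence at 0 and 30 min.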
G9a block: G9a (human) methyltransferase inhibition; G9a H3K9 monomethylation, AlphaScreen, 2 h; Potency, µM (top dose mostly 102 µM), usual class: inhibitors; hit rate 8.8% among 350,000; Q96KQ7; AID 504332; further: nearly all actives have a fitted effect of over 75% in size
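AlphaScreen detection with an anti-monomethyl H3K9 antibody quantified product after a 2 h room-temperature reaction containing 500 nM biotinylated H3K9 peptide, 20 µM SAM and 20 nM enzyme, which had been preincubated 15 min with compound.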
GRP78 ERSR act: induces the endoplasmic reticulum stress response in human glioma cells; U87-MG GRP78 promoter luciferase reporter, 16 h; Potency, µM, hits mostly activators; hit rate 0.02% among 420,000; AID 602332; further: series mostly up to about 76 µM; nearly all actives have a fitted effect of over 35% in size
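Stably transfected U87-MG glioma cells carrying a GRP78-based luciferase sensor; 16 h compound incubation. Luminescence end-point read 10 min after Bright-Glo addition at room temperature.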
Large screens that a line does not name were inactive. The call rests on the fitted dose curve; in most records, active means well fitted curve in the direction sought with a large enough effect; inconclusive means small, poorly fitted or top-dose-only effect, or another doubt; inactive means no such curve, though single readings can be large; an effect the other way counts as inactive or inconclusive.

Cc1cc(OCC(=O)Nc2ccc3[nH]ncc3c2)ccc1Cl	none (no result: VDR inhibitor, Sfp PPTase inh, G9a block, GRP78 ERSR act)
CN(CC1CCOCC1)S(=O)(=O)c1ccc(F)c(Cl)c1	none (no result: VDR inhibitor, Sfp PPTase inh, G9a block, GRP78 ERSR act)
Cc1ccc(C(=O)c2oc3ccc(Cl)cc3c2NC(=O)CN2CCN(C)CC2)cc1	G9a block 79µM
O=C(Nn1c(O)c(C=C2N=c3ccccc3=N2)sc1=S)c1ccc(Cl)cc1	Sfp PPTase inh inconclusive
O=S(=O)(Cc1ccccc1)Nc1cc(F)cc(F)c1	none (no result: VDR inhibitor, Sfp PPTase inh, G9a block, GRP78 ERSR act)
CC(=O)Nc1ccc(-c2nnc(SCC(=O)NCc3ccco3)n2C)cc1	G9a block 3.2µM
Cc1cc(C)c(C(C)NC(=O)Cn2nnn(-c3ccccc3)c2=O)cc1C (centres undefined)	none (no result: VDR inhibitor, Sfp PPTase inh, G9a block, GRP78 ERSR act)
COc1ccc(-n2c(CCc3ccccc3)nnc2SCC(=O)NCc2ccccc2)cc1	G9a block inconclusive
O=C(O)Cc1ccc(C(=O)c2ccc(Cl)cc2)s1	12-LOX inh inconclusive, G9a block inconclusive
CCN(CC)S(=O)(=O)c1ccc(NC2c3ccccc3C(=O)N2c2ccc(C)cn2)cc1 (centres undefined)	G9a block 40µM
COc1ccc(OC)c(C2CC(=O)N3CN(c4ccc(C)c(Cl)c4)CSC3=C2C#N)c1 (centres undefined)	VDR inhibitor 16µM, 12-LOX inh inconclusive, Sfp PPTase inh 7.1µM, G9a block 6.3µM
C=CCn1c(SCCOC)nc2c1c(=O)[nH]c(=O)n2C	Sfp PPTase inh inconclusive, G9a block 39.8µM
CC(=O)C1=NN(c2ccccc2)C(c2ccc3c(c2)OCO3)N1c1ccccc1 (centres undefined)	12-LOX inh inconclusive
CN1CCN(CCCCOc2ccccc2C=O)CC1	12-LOX inh inconclusive, Sfp PPTase inh 25µM (no result: G9a block)
COc1ccc(CC(=O)Nc2cccc3ccc(C)nc23)cc1	none (no result: VDR inhibitor, Sfp PPTase inh, G9a block, GRP78 ERSR act)
CN(CC(=O)Nc1ccc(Cl)c(C(F)(F)F)c1)C(=O)c1cn2ccccc2n1	12-LOX inh inconclusive, G9a block 35.5µM (no result: Sfp PPTase inh)
O=C(CN1CCN(c2ccc(F)cc2)CC1)c1ccc2c(c1)OCO2	G9a block 31.6µM
Cc1ccccc1OCCN1CCC(Cc2ccccc2)CC1	12-LOX inh inconclusive, G9a block inconclusive
c1coc(Cn2cccc2)c1	none (no result: VDR inhibitor, Sfp PPTase inh, G9a block, GRP78 ERSR act)
CCCS(=O)(=O)N1CCN(Cc2c[nH]c3ccccc23)CC1	12-LOX inh inconclusive, G9a block 25µM
O=S(=O)(c1cccc2nsnc12)N1CCCC1c1ccc(F)cc1 (centres undefined)	none (no result: VDR inhibitor, Sfp PPTase inh, G9a block, GRP78 ERSR act)
Cc1sc(-c2ccsc2)nc1-c1ccc(F)c(F)c1	none (no result: VDR inhibitor, Sfp PPTase inh, G9a block, GRP78 ERSR act)
CC1(C(=O)Nc2ccc(F)cc2)CN(Cc2ccccc2)Cc2ccc(N3CCOCC3)nc21 (centres undefined)	none (no result: VDR inhibitor, Sfp PPTase inh, G9a block, GRP78 ERSR act)
Cc1[nH]n(-c2ccccc2)c(=O)c1N=Nc1nccs1	G9a block 14µM
CCc1ccc(-c2cn3c(n2)sc2cc(C(=O)NCCCc4ccccc4)ccc23)cc1	none (no result: Sfp PPTase inh)
Cc1ccc(Nc2cc(C)c(O)c(C)c2)cc1	VDR inhibitor 25µM, Sfp PPTase inh inconclusive, G9a block 25µM
Cc1nc(NC(=O)c2ccccc2)sc1-c1csc(Nc2cccc(Cl)c2)n1	G9a block 50µM (no result: VDR inhibitor, 12-LOX inh, GRP78 ERSR act)
CCCS(=O)(=O)N1CCN(Cc2ccccc2[N+](=O)[O-])CC1	Sfp PPTase inh inconclusive, G9a block 25µM
Cc1ccc(Nc2nc(-c3c(C)n(C)n(-c4ccccc4)c3=O)c(C)s2)cc1	G9a block 50µM
CC(/C=C/C(=O)c1ccc(C)cc1)=C\c1ccccc1	12-LOX inh inconclusive, Sfp PPTase inh inconclusive
c1ccc(-c2cc(N3CCOCC3)nc3ccccc23)cc1	VDR inhibitor inconclusive, 12-LOX inh inconclusive, Sfp PPTase inh 56.2µM, G9a block 4.47µM
CC1CN(c2c3c(nc4ncnn24)CCCC3)CC(C)O1 (centres undefined)	G9a block 3.2µM
Cc1cnc(NC(=O)c2csc(NCC(C)C)n2)s1	none (no result: VDR inhibitor, Sfp PPTase inh, G9a block, GRP78 ERSR act)
CCOC(=O)c1c(-c2ccc(C)cc2)csc1NC(=O)C1CCCO1 (centres undefined)	none
Cc1ccc2nc(SC(C)C(=O)N3CCCC3)[nH]c2c1 (centres undefined)	G9a block 28µM
COC(=O)c1ccc(C)c(NC(=O)CCc2ccc(OC)c(OC)c2)c1	G9a block 50µM
Nc1cc2c(cc1C(=O)c1cccc(Br)c1)OCCO2	G9a block 18µM
O=C(CCCc1nc2ccccc2s1)N1CCN(c2ccccc2)CC1	Sfp PPTase inh 45µM, G9a block inconclusive
COc1cccc(CNc2ccc(C)c(Cl)c2)c1	none (no result: G9a block)
S=c1[nH]nc(COc2ccccc2)n1/N=C/c1ccc(Cl)cc1	VDR inhibitor inconclusive, G9a block 7.1µM
Cc1cc(N/N=C/c2cccc(Cl)c2)nc(-n2nc(C)cc2C)n1	none
CCCN1CCN(C(=S)Nc2sc(CC)cc2C(=O)OC)CC1	G9a block 50µM
Cc1ccc(CNc2nc(N)c([N+](=O)[O-])c(Nc3cccc(Cl)c3)n2)cc1	none (no result: VDR inhibitor, Sfp PPTase inh, G9a block, GRP78 ERSR act)
Cc1ccc(S(=O)(=O)N2CCOCC2)cc1NC(=O)CN1CCN(C)CC1	none (no result: Sfp PPTase inh)
CCOC(=O)N1CCN(S(=O)(=O)c2ccc(C(=O)Nc3nc4ccc(F)cc4s3)cc2)CC1	none
Cc1ccc(NC(=O)N2CCCc3ccccc32)cc1	none
Cc1ccccc1NC(=O)/C(=C/c1ccccc1)c1ccccc1	none
COCCn1c(=O)c2c(nc(-n3nc(C)c(C)c3C)n2Cc2ccccc2F)n(C)c1=O	none (no result: VDR inhibitor, Sfp PPTase inh, G9a block, GRP78 ERSR act)
